Data reported in PubChem BioAssay AID1159580 (chemical genetic matrix, 2015).
The whole screen tested about 5,500 compounds, of which about 2,000 (36%) were called active. Roughly 18% stayed inconclusive and do not appear here. No stated cut-off is given here; in the data, active means normalized growth mostly below about 0.91 (no sharp cut-off); inconclusive means no clear call, values can overlap the other calls; inactive means mostly above about 0.92. The list shows a part of the results.

Assay: chemical genetic growth profiling, strain panel (AID 1159580);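 further: tested at 20 µM; growth read once vehicle control cultures reached saturation at 30 °C; 1 = growth at the plate median or of vehicle wells; lower values mean less growth of the strain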
Settings: growth OD

Measured: normalized growth

COC(=O)Nc1nc2ccc(C(=O)c3ccccc3)cc2[nH]1
inactive: S. cerevisiae deletion strains, locus YJR075W, strain HOC1, hits give low values 0.924 | S. cerevisiae deletion strains, locus YKL009W, strain mrt4, hits give low values 1.05 | S. cerevisiae deletion strains, locus YKL085W, strain MDH1 (second series), hits give low values 1.05 | S. cerevisiae deletion strains, locus YKL085W, strain MDH1, hits give low values 1.05 | S. cerevisiae deletion strains, locus YKL190W, strain CNB1, hits give low values 1.01 | S. cerevisiae deletion strains, locus YKR001C, strain vps1, hits give low values 0.956 | S. cerevisiae deletion strains, locus YKR026C, strain gcn3, hits give low values 0.956 | S. cerevisiae deletion strains, locus YKR091W, strain srl3, hits give low values 1 | S. cerevisiae deletion strains, locus YLL001W, strain dnm1, hits give low values 0.933 | S. cerevisiae deletion strains, locus YLL026W, hits give low values 0.973 | S. cerevisiae deletion strains, locus YLL041C, strain sdh2, hits give low values 0.984 | S. cerevisiae deletion strains, locus YLR027C, strain aat2, hits give low values 0.94 | S. cerevisiae deletion strains, locus YLR039C, strain RIC1, hits give low values 0.938 | S. cerevisiae deletion strains, locus YLR058C, strain SHM2, hits give low values 1.02 | S. cerevisiae deletion strains, locus YLR102C, strain apc9, hits give low values 1 | S. cerevisiae deletion strains, locus YLR113W, strain HOG1, hits give low values 0.946 | S. cerevisiae deletion strains, locus YLR221C, strain rsa3, hits give low values 0.939 | S. cerevisiae deletion strains, locus YLR258W, strain gsy2, hits give low values 0.949 | S. cerevisiae deletion strains, locus YLR262C, strain YPT6, hits give low values 0.98 | S. cerevisiae deletion strains, locus YLR268W, strain sec22, hits give low values 0.98 | S. cerevisiae deletion strains, locus YLR330W, strain CHS5, hits give low values 1 | S. cerevisiae deletion strains, locus YLR342W, strain FKS1 (second series), hits give low values 0.852 | S. cerevisiae deletion strains, locus YLR357W, strain rsc2, hits give low values 0.925 | S. cerevisiae deletion strains, locus YLR370C, strain arc18, hits give low values 0.946 | S. cerevisiae deletion strains, locus YLR371W, strain rom2, hits give low values 1.01 | S. cerevisiae deletion strains, locus YLR384C, strain iki3, hits give low values 1 | S. cerevisiae deletion strains, locus YLR418C, strain cdc73, hits give low values 0.932 | S. cerevisiae deletion strains, locus YML016C, strain PPZ1, hits give low values 1.01 | S. cerevisiae deletion strains, locus YML032C, strain rad52, hits give low values 0.957 | S. cerevisiae deletion strains, locus YML120C, strain ndi1, hits give low values 0.96 | S. cerevisiae deletion strains, locus YMR058W, strain fet3, hits give low values 0.968 | S. cerevisiae deletion strains, locus YMR078C, strain ctf18, hits give low values 0.986 | S. cerevisiae deletion strains, locus YMR125W, strain sto1, hits give low values 1.03 | S. cerevisiae deletion strains, locus YMR129W, hits give low values 0.987 | S. cerevisiae deletion strains, locus YMR223W, strain ubp8, hits give low values 0.965 | S. cerevisiae deletion strains, locus YMR231W, strain pep5, hits give low values 0.955 | S. cerevisiae deletion strains, locus YMR263W, strain SAP30, hits give low values 0.999 | S. cerevisiae deletion strains, locus YNL067W, strain RPL9B, hits give low values 0.978 | S. cerevisiae deletion strains, locus YNL071W, strain lat1, hits give low values 0.925 | S. cerevisiae deletion strains, locus YNL128W, strain TEP1, hits give low values 1.01 | S. cerevisiae deletion strains, locus YNL209W, strain ssb2, hits give low values 0.971 | S. cerevisiae deletion strains, locus YNL248C, strain rpa49, hits give low values 0.977 | S. cerevisiae deletion strains, locus YNL250W, strain rad50, hits give low values 0.994 | S. cerevisiae deletion strains, locus YNL271C, strain bni1, hits give low values 1.01 | S. cerevisiae deletion strains, locus YNL298W, strain CLA4, hits give low values 1 | S. cerevisiae deletion strains, locus YNL322C, strain KRE1, hits give low values 0.997 | S. cerevisiae deletion strains, locus YNR049C, strain mso1, hits give low values 0.981 | S. cerevisiae deletion strains, locus YOL006C, strain TOP1, hits give low values 0.968 | S. cerevisiae deletion strains, locus YOL012C, strain htz1 0.338 | S. cerevisiae deletion strains, locus YOL147C, strain pex11, hits give low values 0.988 | S. cerevisiae deletion strains, locus YOR001W, strain rrp6, hits give low values 0.925 | S. cerevisiae deletion strains, locus YOR061W, strain CKA2, hits give low values 1 | S. cerevisiae deletion strains, locus YOR069W, strain VPS5, hits give low values 0.993 | S. cerevisiae deletion strains, locus YOR070C, strain gyp1, hits give low values 0.949 | S. cerevisiae deletion strains, locus YOR080W, strain dia2, hits give low values 0.979 | S. cerevisiae deletion strains, locus YOR083W, strain WHI5, hits give low values 0.896 | S. cerevisiae deletion strains, locus YOR136W, strain idh2, hits give low values 1.01 | S. cerevisiae deletion strains, locus YOR144C, strain elg1, hits give low values 1 | S. cerevisiae deletion strains, locus YOR231W, strain MKK1, hits give low values 0.931 | S. cerevisiae deletion strains, locus YOR265W, strain rbl2, hits give low values 0.98 | S. cerevisiae deletion strains, locus YOR270C, strain vph1, hits give low values 1.07 | S. cerevisiae deletion strains, locus YOR290C, strain snf2, hits give low values 0.959 | S. cerevisiae deletion strains, locus YOR316C, strain cot1, hits give low values 1 | S. cerevisiae deletion strains, locus YPL055C, strain LGE1, hits give low values 0.865 | S. cerevisiae deletion strains, locus YPL078C, strain atp4, hits give low values 0.931 | S. cerevisiae deletion strains, locus YPL106C, strain sse1, hits give low values 1.12 | S. cerevisiae deletion strains, locus YPL240C, strain hsp82, hits give low values 0.992 | S. cerevisiae deletion strains, locus YPL256C, strain CLN2, hits give low values 0.914 | S. cerevisiae deletion strains, locus YPR119W, strain clb2, hits give low values 0.998 | S. cerevisiae deletion strains, locus YPR141C, strain kar3, hits give low values 1.03 | S. cerevisiae deletion strains, locus YPR167C, strain met16, hits give low values 1 | S. cerevisiae deletion strains, strain wtn01, hits give low values 0.983 | S. cerevisiae strains, strain wild type, hits give low values 0.99
active: S. cerevisiae deletion strains, locus YKL160W, strain elf1, hits give low values 0.894 | S. cerevisiae deletion strains, locus YLR262C, strain YPT6 (second series), hits give low values 0.782 | S. cerevisiae deletion strains, locus YLR320W, strain mms22, hits give low values 0.849 | S. cerevisiae deletion strains, locus YLR342W, strain FKS1, hits give low values 0.908 | S. cerevisiae deletion strains, locus YML124C, strain tub3, hits give low values 0.207 | S. cerevisiae deletion strains, locus YMR205C, strain PFK2, hits give low values 0.806 | S. cerevisiae deletion strains, locus YMR307W, strain GAS1, hits give low values 0.463 | S. cerevisiae deletion strains, locus YNL153C, strain GIM3, hits give low values 0.0819 | S. cerevisiae deletion strains, locus YNL183C, strain NPR1, hits give low values 0.827 | S. cerevisiae deletion strains, locus YNL233W, strain BNI4, hits give low values 0.814 | S. cerevisiae deletion strains, locus YNL307C, strain MCK1, hits give low values 0.742 | S. cerevisiae deletion strains, locus YNL322C, strain KRE1 (second series), hits give low values 0.901 | S. cerevisiae deletion strains, locus YNR052C, strain pop2, hits give low values 0.91 | S. cerevisiae deletion strains, locus YOR106W, strain vam3, hits give low values 0.855 | S. cerevisiae deletion strains, locus YOR184W, strain ser1, hits give low values 0.717 | S. cerevisiae deletion strains, locus YPL051W, strain arl3, hits give low values 0.869 | S. cerevisiae deletion strains, locus YPL241C, strain CIN2, hits give low values 0.0733 | S. cerevisiae deletion strains, locus YPR163C, strain tif3, hits give low values 0.799
